PubChem BioAssay (NCI)
“And” between values parts separate entries of the source, which are not always exact repeats. Identical values can stand only once. This is part of a sample that, as a whole, favours compounds with a hit. Of some 83,000 tested, about 20% had one in any assay.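 The test compound was applied at a single concentration to cells in 96-well plates for 48 hours, and percent growth was recorded.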 The source made the active and inactive calls. Rule for the calls: active = growth percent below 10; inactive = the rest.

Columns and labels:
Experiment in all cases: NCI-60 one-dose screen, 48 h (100 = growth as untreated, 0 = no growth, -100 = all killed)
Conditions in all cases: 10 µM unless noted
T-47D breast = system: T-47D breast
BT-549 breast = system: BT-549 breast
MDA-MB-435 melanoma = system: MDA-MB-435 melanoma
SW-620 colon = system: SW-620 colon
MCF7 breast = system: MCF7 breast
HCT-116 colon = system: HCT-116 colon
HCC-2998 colon = system: HCC-2998 colon
KM12 colon = system: KM12 colon

Measured: growth

O=C1Nc2ccccc2/C1=C/c1cccn1CCCCCn1c2ccccc2c(=O)c2ccccc21
inactive: BT-549 breast 65.5% | MDA-MB-435 melanoma 93.6% | SW-620 colon 100% | HCT-116 colon 69.8% | HCC-2998 colon 42.5% | KM12 colon 12.1%
active: T-47D breast 1.55% | MCF7 breast 1.17%

COc1ccc(-c2nc(Cl)c3c(C)nn(-c4ccc(F)cc4)c3n2)cc1
inactive: T-47D breast 102% | BT-549 breast 123% | MDA-MB-435 melanoma 112% | SW-620 colon 103% | MCF7 breast 105% | HCT-116 colon 96.5% | HCC-2998 colon 103% | KM12 colon 104%

Cc1c(CC(=O)OCCO)cc(-c2ccc(Cl)cc2)n1-c1ccccc1
inactive: T-47D breast 72.3% | BT-549 breast 109% | MDA-MB-435 melanoma 98.7% | SW-620 colon 104% | MCF7 breast 93% | HCT-116 colon 102% | HCC-2998 colon 118% | KM12 colon 99.1%

CCOc1ccc(N2C(N)=NC(N)=NC2(C)C)cc1
6.3% (active) and 88.3% (inactive): MCF7 breast
-42.8% (active) and 82.7% (inactive): MDA-MB-435 melanoma
inactive: T-47D breast 38% and 86% | BT-549 breast 59.6% and 83.4% | SW-620 colon 16.2% and 75.8% | HCT-116 colon 21.4% and 63.1% | HCC-2998 colon 40.2% and 112% | KM12 colon 25.1% and 95.6%

CC/C(=C(/c1ccc(Cl)cc1)c1ccc(OCCN2CCOCC2)cc1)c1ccccc1
inactive: T-47D breast 71.7% | BT-549 breast 117% | MDA-MB-435 melanoma 94.8% | SW-620 colon 83.7% | MCF7 breast 86.2% | HCT-116 colon 77.6% | HCC-2998 colon 99.8% | KM12 colon 96.6%

C[C@@H]1CC[C@@H]2[C@@H]1[C@H](OC(=O)/C=C/c1ccccc1)[C@]1(c3ccccc3)C[C@@H](NC(=O)CO)[C@@]2(C)O1
inactive: T-47D breast 93.3% | BT-549 breast 114% | MDA-MB-435 melanoma 100% | SW-620 colon 104% | MCF7 breast 79.4% | HCT-116 colon 100% | HCC-2998 colon 104%

N=C1/C(=C2\NC3C=CC=CC3S2)C(c2ccc(Cl)cc2)C2C(=O)N(c3ccccc3)C(=S)N12 (stereo not given)
inactive: T-47D breast 102% | BT-549 breast 95.4% | MDA-MB-435 melanoma 108% | SW-620 colon 104% | MCF7 breast 94.1% | HCT-116 colon 101% | HCC-2998 colon 99.1% | KM12 colon 108%

Cc1ccc(C(=O)Nc2nc3c(s2)CN(Cc2ccccc2)CC3)cn1
inactive: T-47D breast 83.8% | BT-549 breast 94.9% | SW-620 colon 69.8% | MCF7 breast 64% | HCT-116 colon 80.7% | HCC-2998 colon 77.9%
active: MDA-MB-435 melanoma 7.68%

c1cc(NCCCCN2CCOCC2)c2ccc3c(ccc4c(NCCN5CCOCC5)ccnc43)c2n1
inactive: T-47D breast 94.9% | BT-549 breast 103% | MDA-MB-435 melanoma 98.5% | MCF7 breast 58.5% | HCT-116 colon 48.4% | HCC-2998 colon 87.8% | KM12 colon 92.1%
active: SW-620 colon -16.5%

CCOC(=O)n1cc(-c2nonc2-c2cn(C)c3ccc(OC)cc23)c2cc(F)ccc21
inactive: T-47D breast 73% | BT-549 breast 86.9% | MDA-MB-435 melanoma 85.7% | SW-620 colon 80.5% | MCF7 breast 77.6% | HCT-116 colon 77.3% | HCC-2998 colon 91.9% | KM12 colon 77.7%

CCCN1C(=O)/C(=c2\sc3n(c2=O)C2C(NN=3)N(CC)C(=O)N2CC)c2ccccc21 (stereo not given)
active: MDA-MB-435 melanoma -21.2% | MCF7 breast 9.94% | HCT-116 colon 7.6%
inactive: T-47D breast 27.8% | BT-549 breast 20.8% | SW-620 colon 24.9% | HCC-2998 colon 15.5% | KM12 colon 20%

COC(=O)c1nc(-c2ccc(C)cc2)oc1Sc1ccc(C)cc1
inactive: T-47D breast 72.9% | BT-549 breast 101% | MDA-MB-435 melanoma 103% | SW-620 colon 103% | MCF7 breast 93.7% | HCT-116 colon 99.4% | HCC-2998 colon 110% | KM12 colon 98.6%

CONC1=Nc2cc(NC(N)=NCc3ccccc3)c(N(C)C3CCCCC3)cc2OC1
inactive: T-47D breast 63.7% | BT-549 breast 92% | MDA-MB-435 melanoma 73% | SW-620 colon 75% | MCF7 breast 36.1% | HCT-116 colon 45.8% | HCC-2998 colon 22.1% | KM12 colon 61.5%

Nc1nc(N)c2c(n1)NC(c1ccc(Cl)cc1)CC(c1cccc(Nc3ccncc3)c1)=N2 (stereo not given)
inactive: T-47D breast 77.6% | BT-549 breast 110% | MDA-MB-435 melanoma 42.7% | SW-620 colon 30% | MCF7 breast 49.4% | HCT-116 colon 21.9% | HCC-2998 colon 72.1% | KM12 colon 63.7%

FC(F)(F)Sc1ccc(/C=C/c2cc(/C=C/c3ccc(SC(F)(F)F)cc3)n(-c3ccccc3)n2)cc1
inactive: T-47D breast 84.3% | BT-549 breast 103% | MDA-MB-435 melanoma 91.7% | SW-620 colon 94.9% | MCF7 breast 89% | HCT-116 colon 94.3% | HCC-2998 colon 101%

C/C=C(/C)C(=O)O[C@@H]1CC(C)(C)CC2C34OC(=O)[C@@]21CC[C@@]3(C)[C@]1(C)CCC2C(C)(C)C(=O)CC[C@]2(C)C1C[C@@H]4Cl (stereo not given in full)
inactive: T-47D breast 99.1% | BT-549 breast 108% | MDA-MB-435 melanoma 102% | SW-620 colon 96.7% | MCF7 breast 97.6% | HCT-116 colon 86.2% | HCC-2998 colon 102% | KM12 colon 104%
